Rows were chosen to be rich in hits. Some 21% of all compounds tested hit in one or more screens of this group.
HCV inhibitor – blocks hepatitis C virus; Potency, µM (highest dose often 41.8 µM), for inactives: at the highest dose activity change, negative = inhibition, most hits filed as inhibitors; actives 3.4% (n = 340,000); Huh7.5.1 HCVcc-Cre infection, luciferase reporter, 44 h; also: potency is read from the fitted curve at half-maximal effect; % is scaled to controls: 0 for no effect and ±100 for the full control effect
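Whole-lifecycle infectious HCVcc-Cre system; cells 1,000/well, compound then virus (~0.5 moi) added 4 h after plating, 44 h culture. Luciferase read 15 sec following 15 min substrate incubation, room temp.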
Pf growth 48h – P. falciparum growth inhibition at 48 hours (one generation); P. falciparum luciferase growth in erythrocytes, 48 h; Potency, µM (series often up to 28.7 µM), without a hit: at the highest dose activity change, negative = inhibition, hits mostly inhibitors; actives 5.9% (n = 310,000); AID 504832; also: potency is read from the fitted curve at half-maximal effect; % is scaled to controls: 0 for no effect and ±100 for the full control effect
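Luciferase-expressing P. falciparum in infected erythrocytes (2% hematocrit, 0.1% parasitemia final) in RPMI 1640/0.5% Albumax were exposed to compound for 48 hours at 37 C, 5% CO2; growth read as luminescence.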
Shiga toxin inh – inhibitors of Shiga toxin in Vero cells | Vero cells, Shiga toxin protein synthesis inhibition reporter | inhibition, % at 38.7 µM | actives 9.2% (n = 290,000) | AID 2315; in the data active = inhibition mostly above about 28%, no sharp cut-off; inactive = mostly below about 43%; also: 0% is about no effect
Cycloheximide cs – counter-screen for Shiga toxin inhibitors: cycloheximide protein synthesis inhibition; actives 12% (n = 300,000); max response, %; AID 2314; cell reporter, cycloheximide protein synthesis inhibition counterscreen; in the data active = max response mostly above about 13%, no sharp cut-off; inactive = mostly below about 14%; also: read at 38.3 µM for the half of the compounds with a filed dose; 0% is about no effect
Pf growth 96h – P. falciparum growth inhibition at 96 hours; P. falciparum luciferase reporter growth, 96 h; Potency, µM (titrated, usually from 28.7 µM), for inactives: at the highest dose activity change, negative = inhibition, actives largely listed as inhibitors; actives 6.9% (n = 320,000); also: potency is read from the fitted curve at half-maximal effect; % is scaled to controls: 0 for no effect and ±100 for the full control effect
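Two-generation exposure (96 h) targets delayed-death phenotype. Reporter parasites carrying integrated firefly luciferase, in red cells at 2% hematocrit and 0.05% parasitemia final, kept at 37 C, 5% CO2; luminescence loss indicates inhibition.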
HCMV antiviral – inhibitors of human cytomegalovirus | actives 4.5% (n = 410,000) | activity change, negative = inhibition, % at 57.5 µM | HFF cells, HCMV-luciferase reporter, 72 h; active compounds read low; in the data active = activity change below about -60%; inconclusive = no clear call, values can overlap the other calls; inactive = above about -39%; also: % is scaled to controls: 0 for no effect and ±100 for the full control effect
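After 16 h attachment at 37C, HFF cells received test compound and HCMV-luciferase (1 PFU/cell); reporter luminescence read 72 h later, data normalized against buffer-only and known inhibitor Salinomycin.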
* marks the source's active call; other numbers are inactive results; ? = inconclusive; · = no result given. Unless noted, calls follow the shape of the dose curve; as a rule, active = well fitted inhibition curve with a large enough effect; inconclusive = small, poorly fitted or top-dose-only effect, or another doubt; inactive = no such curve, though single readings can be large or run the other way.

SMILES | HCV inhibitor | Pf growth 48h | Shiga toxin inh | Cycloheximide cs | Pf growth 96h | HCMV antiviral
Cc1ccc(CNC(=O)Cn2c(=O)ccc3cc(S(=O)(=O)N4CCC(C)CC4)ccc32)cc1 | · | · | · | · | · | 6.6
O=C(CCSc1ccccc1)Nc1ccc(S(=O)(=O)N2CCOCC2)cc1 | 7.0% | · | 6.9 | 8.2 | -29.5% | 26.4
COc1ccc(-c2ccc(CCC(=O)O)n2CC(=O)Nc2cccc(C(F)(F)F)c2)cc1 | · | · | · | · | · | -0.5
CC(=O)Nc1ccc(C(=O)Nc2ccc(S(=O)(=O)NCC3CCCO3)cc2)cc1 (centres undefined) | -8.0% | 13.1µM* | -11.3 | -0.8 | 0.0% | 58.6
C=CCc1cccc(/C=N/NC(=O)C(=O)Nc2ccc(C)cc2)c1O | 11.0% | 10.8% | 31.9 | 14.9 | ? | -9.6
CCOc1cc(S(=O)(=O)N(Cc2ccccc2)Cc2ccccc2)c(OCC)cc1-n1cnnn1 | · | ? | -10.5 | -2.1 | 6.57µM* | 19.7
Cc1cc(C)c(C(=O)COC(=O)c2c(C)noc2C)cc1C | 6.1% | 1.6% | · | · | 15.8% | 0.0
Cc1ccc2nsnc2c1S(=O)(=O)Nc1ccccc1C(=O)O | 17.1% | -2.7% | -10.7 | -3.8 | -4.6% | -17.8
N/C(=N\c1nc2ccccc2o1)NC(=O)c1cccc(Cl)c1 | 12.7% | 29.3% | 33.4 | 1.9 | 32.8% | -27.3
O=C(Cn1nnc(-c2ccc3c(c2)OCO3)n1)N1CCOCC1 | 16.1% | 32.0% | 83.0 | 12.6 | 6.0% | 21.0
CC1CCc2[nH]c3ccc(C(=O)Nc4ccc(C(=O)N(C)C)cc4)cc3c2C1 (centres undefined) | · | 5.6% | -16.1 | 7.1 | ? | -0.5
Cc1nc(NC(=O)c2ccccc2)sc1C1(C)CC(c2ccccc2F)=NO1 (centres undefined) | ? | ? | 59.7* | 42.5* | ? | -30.7
Fc1ccc(-c2csc3[n+]2CCS3)cc1 | 10.6% | 10.4µM* | -4.0 | 1.3 | 4.15µM* | -1.6
Cc1onc(-c2ccccc2Cl)c1C(=O)Nc1ccc(-c2cn3cccnc3n2)cc1 | · | 10.4µM* | -2.1 | -3.2 | ? | ·
CN(C(=S)Nc1ccc(Oc2ccccc2)cc1)C1CCCCC1 | ? | 9.9% | -2.9 | 22.0* | 36.3% | ?
COc1cccc(-c2cc(C(=O)Nc3c(C)nn(Cc4ccccc4C)c3C)no2)c1 | ? | 5.22µM* | -14.6 | 2.1 | 25.1% | -16.7
O=C(CCCCCNC(=O)c1ccccc1)N/N=C/c1ccccc1O | 18.0% | 6.9% | 25.3 | 25.1* | 25.0% | -33.7
O=C1OC(/C=C/c2ccccc2)=NC/1=C\c1cccnc1 | 12.9% | -8.5% | 36.2 | 4.6 | 11.3% | -20.5
O=C(O)c1ccc(N=Cc2c(O)ccc3oc4c(c23)CCCC4)cc1 | ? | 0.8% | 31.3 | 16.7* | 21.6% | 0.0
COC(=O)CC(=O)O[C@H]1C=C[C@@H](NC(=O)OC(C)(C)C)C1 | 31.6µM* | · | · | · | · | -16.1
Cc1ccc(NC(=O)NCCN2C(=O)C3C4C=CC(C4)C3C2=O)cc1 (centres undefined) | 3.1% | · | 134.2* | 111.7* | ? | 109.9
Cc1ccc(C)c(OCC(O)CN2CCc3ccccc3C2)c1C (centres undefined) | ? | 9.28µM* | 3.3 | -6.1 | 11.7µM* | 21.9
COc1ccc(C/C(C)=N/NC(=O)c2ccc(Cl)cc2)cc1 | 12.2% | 14.5% | 36.9* | 14.4* | -5.4% | 52.2
Cc1cc(C)cc(NC(=O)c2cnn(-c3ccc(C)c(C)c3)c2C2CCNCC2)c1 | · | · | · | · | · | -92.6*
COC(=O)c1ccc(Cl)c(NC(=O)C2CCN(S(=O)(=O)Cc3ccccc3)CC2)c1 | · | · | · | · | · | -9.3
CCS(=O)(=O)c1nc(S(=O)(=O)c2ccc(Cl)cc2)c(N2CCN(C)CC2)s1 | 15.9% | ? | 7.4 | 2.5 | -1.3% | -77.3*
Cc1nn2cc(-c3ccc(Cl)cc3)nc2s1 | -6.9% | 271.8% | 111.8* | 58.8* | 71.9% | -29.0
